Results on 94 molecules are retold here after PubChem BioAssay AID743397 (Broad Institute, 2014).

Each structure is given as a SMILES string. Hit rate of the full screen: of about 340,000 compounds, about 330 (0.097%) were called active. For the sample, actives were picked, then their nearest neighbours and some compounds at random. Values without a mark were called inactive.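 The calls were made as follows: active = mean replicate inhibition of at least 30% and at least 1% of replicates passing that level; inconclusive = only one of the two criteria is met; inactive = neither criterion is met.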

This test deals with Voltage-dependent L-type calcium channel subunit alpha-1D (CaV1.3) ICDI/IQ interaction. The test can be described thus: Primary screen for inhibitors of IQ motif and Ca2+-dependent inactivation inhibitor domain binding in CACNA1D, Förster resonance energy transfer in living cells, single-concentration test (AID 743397).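 Also: 0% = median of the neutral control wells.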 The conditions noted are these: HEK cells, CFP/YFP FRET ICDI-IQ, plate reader, 10 min; at 12.3 µM; stronger effect = higher value; percent FRET-ratio fall versus neutral wells.
As for `Cc1ccc(N)cc1CN1CCN(c2ncc(Cc3ccccc3)cn2)CC1`, the inhibition is -2.7%.

For the molecule `CCCN(CCC)CCNC(=O)c1cc2c(C)nc3ccccc3c2o1`, the inhibition is -3.91%. The same measure for `CCCN1C(=O)c2[nH]nc(-c3ccccc3)c2C1c1ccccc1` (centres undefined): -3.81%; for `CC[C@H](C)[C@H]1CNC(=O)C(=O)N1CC1CCN(CCc2ccc(OC)c(OC)c2)CC1`: -5.2%; for `COC(=O)C(C(=O)OC)c1ccccc1NS(=O)(=O)c1cccc2ccccc12`: -10.7%.

For the molecule `CN(C)C(=O)N1CCN(C(=O)[C@@H](Cc2ccccc2)NC(=O)[C@H]2O[C@@H](n3ccc(N)nc3=O)[C@H](O)[C@@H]2O)CC1`, the inhibition is -3.39%. Take `CC(=O)Nc1cccc(-c2cc(NC=O)c3ncc(-c4ccc(F)c(Cl)c4)n3c2)c1`: the inhibition was -10.8%. The figure for `C[C@H]1[C@H](c2ccccc2)Oc2cc(Br)ccc2S(=O)(=O)N1Cc1cccc(F)c1` is -4.74%; for `COc1cccc(N2CCN(C(=O)C3CCCN(S(=O)(=O)c4cnc[nH]4)C3)CC2)c1` (centres undefined) it is 46.8% (active). For `CC(=NNC(N)=O)c1ccc(Cl)c(-n2cccc2)c1`, the inhibition was -7.9%. Regarding `CN(C)CCOc1ccc(Cl)cc1C(C)(C)C`, the inhibition is 3.19%. For the molecule `COC(=O)c1c(-c2ccc(OC)cc2)c2c(c3c4ccccc4n(S(=O)(=O)c4ccc(C)cc4)c13)C(=O)N(C)C2`, the inhibition was -10.3%.

Take `COC(=O)c1cc2c(c3c4cc(F)ccc4n(S(=O)(=O)c4ccccc4)c13)C(=O)N(Cc1ccccc1OC)C2`: the inhibition is -8.18%. As for `O=C(Nc1ccc(C(F)(F)F)cc1)c1cccc(-n2cnnn2)c1`, the inhibition was -5.18%. `O=C(Nc1cccc([N+](=O)[O-])c1)Nn1cnnc1`: the inhibition was -5.3%. `O=S1(=O)c2c(cccc2N2CCCCC2)O[C@H](COCc2ccccc2)CN1C1CC1`: the inhibition is -6.9%. Turning to `CN(C)CCOCCOc1ccc(Cl)c2ccccc12`, the inhibition was 62.4% (active). Take `CCCCC(=O)Nc1ccc(C(=O)Nc2cc(C(F)(F)F)ccc2Cl)cc1`: the inhibition was -17.6%. The figure for `CCOc1ccccc1C(=O)N1CCC[C@@H]1C(=O)N1CCC[C@H]1C(=O)NCc1ccccc1` is -4.37%.

With `CCOC(=O)[C@]12CCC=C1N(Cc1ccco1)C(=O)[C@H](CC(=O)NCc1cccc(C(F)(F)F)c1)C2`, the inhibition was -5.22%. Regarding `CCCCc1c(-c2ccc(Cl)cc2)ncn1CCc1ccccc1OC`, the inhibition is -10.1%. Regarding `CNC(=S)NNC(=O)c1ccc(N(C)C)cc1`, the inhibition is -4.61%. The same measure for `CC(C)[C@H]1COCCS(=O)(=O)N1Cc1ccccc1-c1cccc2c1sc1ccccc12`: -4.21%; for `COc1cccc(CNC(=O)[C@H]2CCCN2C(=O)[C@H]2CCCN2C(=O)c2cc(F)cc(F)c2)c1`: -7.03%. The same measure for `COC(=O)N1Cc2ccnnc2CC1c1ccccc1Br` (centres undefined): -4.44%. Take `CCCCCn1c(=O)c(C(=O)OCC)c(Cl)c2ccccc21`: the inhibition is -4.21%.

With `CC1CCN(CCCn2c(SCC(=O)NC3CCCC3)nc3ccccc3c2=O)CC1`, the inhibition is -1.93%. Regarding `N#Cc1cccc(C(=O)NCC2CCN(C(=O)C(=O)c3cc4ccccc4o3)CC2)c1`, the inhibition was -8.07%. The figure for `COC(=O)C1=C(C)N(Cc2ccc(F)cc2)C(=S)NC1c1cccc(Cl)c1` (centres undefined) is -2.29%; for `CN[C@H]1C[C@H]2c3[nH]c4c(-c5ccccc5)cccc4c3CCN2C(=O)[C@H]1[C@H](C)O` it is -3.8%. The same measure for `CCOC(=O)Cn1c2c(n(-c3ccc(F)cc3)c1=O)C=C(c1ccccc1)[C@@H](C)C(C(=O)N(C)C1CCCCC1)=C2`: -5.25%; for `N#Cc1c(N)sc2c1CCN(C(=O)OCc1ccccc1)C2`: -7.05%; for `CC(C)CNc1cccc2c1S(=O)(=O)N[C@H](C)CO2`: -7.79%.

Turning to `CCn1c(=N)c(C(=O)NCCCOC)cc2c(=O)n3cccc(C)c3nc21`, the inhibition was 45.8% (active). Take `COC(=O)c1ccc(CN2C(=O)[C@]3(OCCC=C[C@H]3C)c3c(Br)cccc32)cc1`: the inhibition is -5.34%. Consider `CCCCCCCCN1C(=O)[C@@H](CC(=O)NCc2ccccc2)C[C@@]2(C(=O)OC)C1=C[C@H](C(C)(C)C)O[C@@H]2C`, for which the inhibition is -8.36%. Consider `COc1cccc(CNC(=O)[C@H]2CCCN2C(=O)[C@H]2CCCN2C(=O)C2CCCCC2)c1`, for which the inhibition was -4.37%.

With `CCOC(=O)N1CCN(C(=O)C[C@H]2C[C@@]3(C(=O)OC)C(=C[C@H](C4CCCC4)O[C@@H]3C)N(Cc3ccccc3)C2=O)CC1`, the inhibition is -8.9%. As for `COc1ccc(C2C3=C(CCCC3=O)N(CC(=O)O)C3=C2C(=O)CCC3)cc1`, the inhibition is 111% (active).

For the molecule `COC(=O)C1=C(C(=O)OC)C2C=C(C(C)C)C1C(=O)C2(C)O` (centres undefined), the inhibition was -3.68%. As for `CC(C)(C)c1ccc(S(=O)(=O)NCC2CCN(C(=O)C(=O)c3cc4ccccc4o3)CC2)cc1`, the inhibition is -8.19%. The figure for `c1ccc(-c2ccc(OCCN3CCOCC3)cc2)cc1` is -9.07%; for `COc1ccc(C2CC(c3cccs3)=NN2c2nc(C)c(C(C)=O)s2)cc1OC` (centres undefined) it is 168% (active). Turning to `COC(=O)C1=C(C)N(Cc2ccc(C(F)(F)F)cc2)C(=NCc2ccc(C(F)(F)F)cc2)NC1c1cccc(Cl)c1` (centres undefined), the inhibition is -9.62%. Turning to `COc1ccc(-c2ccc3c(n2)CCCN3S(=O)(=O)c2ccc(C)cc2)cc1`, the inhibition was -4.73%.

With `CCCCCCCCN1C(=O)[C@@H](CC(=O)N2CCN(C(=O)OCC)CC2)C[C@@]2(C(=O)OC)C1=C[C@H](C1CCCC1)O[C@@H]2C`, the inhibition was -9.25%.

Regarding `COc1ccc(S(=O)(=O)Nc2ccc3c(c2)C(=O)N([C@H](C)CO)C[C@H](C)[C@@H](CN(C)C)OCCCC[C@H](C)O3)cc1`, the inhibition is -5.26%. As for `O=S1(=O)c2ccc(Br)cc2-n2nncc2CN1Cc1cccc(Cl)c1`, the inhibition was -9.71%. With `CSc1ccc(Oc2cccc3c2S(=O)(=O)N([C@H](C)c2ccccc2)C[C@@H](COCc2ccccc2)O3)cc1C`, the inhibition is -9.54%.

For the molecule `O=C(NN=Cc1ccco1)C(=O)Nc1ccc(Cl)c([N+](=O)[O-])c1`, the inhibition is -13%. The same measure for `COC(=O)[C@]12C[C@H](CC(=O)NCc3ccccc3)C(=O)N(CCC3=CCCCC3)C1=C[C@H](C(C)(C)C)O[C@@H]2C`: -8.62%; for `COc1cccc(NC(=O)N(C)C[C@@H]2OCc3cn(nn3)CCCC(=O)N([C@@H](C)CO)C[C@H]2C)c1`: -4.88%; for `CCCCCCCCN1C(=O)[C@@H](CC(=O)NCCCC)C[C@@]2(C(=O)OC)C1=C[C@H](C(C)(C)C)O[C@@H]2C`: -9.75%.

For the molecule `CCOC(=O)C1CSCCS(=O)(=O)N1Cc1ccc(Cl)cc1` (centres undefined), the inhibition was -4.73%. As to `Nc1ncnc2c1ncn2[C@@H]1O[C@H](C(=O)N[C@@H](CCc2ccccc2)C(=O)NCC(=O)N2CCOCC2)[C@@H](O)[C@H]1O`, the inhibition was -4.61%. As to `O=C1[C@@H](c2ccccc2)[C@@H](c2ccccc2)N1c1ccccc1`, the inhibition is -7.31%. For `O=C(Nc1c(Cl)c(C2CC2)nn1-c1ccccc1)C(Cl)(Cl)Cl`, the inhibition was -4.55%. For the molecule `O=C(NCc1ccccc1)[C@@H]1CCCN1C(=O)[C@H]1CCCN1C(=O)c1cccc(Cl)c1`, the inhibition is -3.24%. Take `Cc1[nH]nc2c1C(c1ccc(Br)cc1)NC2=O` (centres undefined): the inhibition was -4.02%. The figure for `COc1ccccc1C(=O)N1O[C@]23C=C[C@]14C[C@@H](O)CC[C@]4(C)C2CC[C@]1(C)[C@@H]([C@H](C)/C=C/[C@H](C)C(C)C)CC[C@H]13` (some centres undefined) is -9.42%; for `Nc1ncnc2c1ncn2[C@@H]1O[C@H](C(=O)N[C@@H](CCc2ccccc2)C(=O)N2CCCN(Cc3cccs3)CC2)[C@@H](O)[C@H]1O` it is -9.97%. For `CC1CCN(C(=O)c2ncn3c2C(=O)N[C@@H](C)C3)CC1`, the inhibition was -3.16%. Consider `COC(=O)c1cc2c(c3c4ccccc4n(S(=O)(=O)c4cccc(C)c4)c13)C(=O)N(Cc1ccccc1)C2`, for which the inhibition is -4.46%. With `COC(=O)[C@]12C[C@H](CC(=O)NCCCCc3ccccc3)C(=O)N(Cc3ccc4c(c3)OCO4)C1=C[C@H](C(C)(C)C)O[C@@H]2C`, the inhibition was -10.1%. The same measure for `CC(=O)C1=C(C)N(Cc2ccccc2)C(=S)NC1c1cccc(Br)c1` (centres undefined): -5.09%; for `CCS(=O)(=O)c1ccc(O)c(NC(=O)COc2ccc(Cl)cc2)c1`: -1.51%. Regarding `C=CCN1C(=O)N(Cc2ccccc2)c2ccccc2S1(=O)=O`, the inhibition was -4.73%. The figure for `C=CC[C@]12C[C@@]3(O[C@H](c4ccc(C(F)(F)F)cc4)N=C3C[C@H](c3ccc(OC)cc3)[C@H]1C)N(C1CCN(Cc3ccccc3)CC1)C2=O` is -3.62%. Regarding `CCCCOCC1CN(CCCC)S(=O)(=O)c2c(Oc3ccc(F)cc3)cccc2O1` (centres undefined), the inhibition is -7.83%. As for `Fc1ccc(-c2ccc(NCCN3CCOCC3)nn2)cc1`, the inhibition is -2.08%. The same measure for `Clc1cccc2c1C1CC2CCN1Cc1ccccc1` (centres undefined): -3.78%; for `C[C@H](CO)N1C[C@H](C)[C@@H](CN(C)C(=O)Nc2ccccc2F)OCc2cn(nn2)CCCC1=O`: -4.14%; for `O=C(C(=O)N1CCC(CNC(=O)c2cccnc2Cl)CC1)c1cccs1`: -10.2%. On to `COC(=O)C1=C(C)N(Cc2ccc(C(F)(F)F)cc2)C(=NCc2ccccc2)NC1c1ccccc1C(F)(F)F` (centres undefined), for which the inhibition is -9.62%. On to `CC(=O)c1ccc(-c2cnc3c(NC=O)cc(-c4cccc(NS(C)(=O)=O)c4)cn23)cc1`, for which the inhibition was -5.47%. With `CC(C)CNc1cccc2c1S(=O)(=O)N[C@H](CC(C)C)CO2`, the inhibition is -5.08%.

With `C[C@H]1CN([C@@H](C)CO)C(=O)CCCn2nncc2CO[C@@H]1CN(C)C(=O)Nc1ccc(N2CCN(C)CC2)cc1`, the inhibition is -5.58%. `Cc1cc(OC(=O)c2ccccc2Cl)ccc1N1C(=O)CCC1=O`: the inhibition was 66.2% (active). For the molecule `Cc1cc(N2CCN(C(=O)OC(C)(C)C)C[C@H]2C)ccc1N1CCN(Cc2ccccc2)[C@H](C)C1`, the inhibition was -7.25%. With `COC(=O)C1=C(C)N(Cc2cccc(C(F)(F)F)c2)C(=NCc2ccccc2)NC1c1ccc(Cl)cc1` (centres undefined), the inhibition was -3.3%. The same measure for `CCN1CCN(CC(=O)Nc2sc3c(c2C#N)CCC3)CC1`: -6.79%; for `O=C(O)Cn1cnc2c(NCc3ccccc3)ncnc21`: -6.21%. Consider `O=[N+]([O-])c1cccc(Nc2c3ccccc3nc3ccccc23)c1`, for which the inhibition is 87.1% (active).

Take `COc1ccc(-c2cc(NC=O)c3ncc(-c4cc(OC)c(OC)c(OC)c4)n3c2)c(OC)c1`: the inhibition is -3.57%. Take `Cc1cc(NCCc2c[nH]c3ccccc23)ccc1Oc1cccnc1`: the inhibition is -8.52%.

`COc1cccc(-c2cc(CNC(=O)[C@@H](Cc3ccccc3)NC(=O)[C@H]3O[C@@H](n4cnc(C(N)=O)n4)[C@H](O)[C@@H]3O)no2)c1`: the inhibition was -2.93%. In the case of `CC[C@H](NC(=O)[C@H](Cc1ccccc1)NC(=O)[C@H]1O[C@@H](n2cnc3c(=O)[nH]c(N)nc32)[C@H](O)[C@@H]1O)c1ccccc1`, the inhibition is -7.74%. In the case of `CCCn1c(=O)c(-c2ccccc2)c(O)c2ccccc21`, the inhibition was -7.92%. As to `CC(=O)NC(=S)NNC(=O)c1ccc(Br)cc1`, the inhibition is 74.6% (active). In the case of `Cc1cc(Br)cn2c(Cc3ccccc3C(F)(F)F)c(-c3ccc(C#N)cc3)nc12`, the inhibition was -10%. `COc1ccccc1-c1ccc([C@@H]2C[C@H]3[C@H](CON3C)CN2S(=O)(=O)c2cc(Cl)cc(Cl)c2)cc1`: the inhibition was -4.02%. `Cc1cccc(N2CCN(C(=O)C3CCN(S(=O)(=O)c4cnc[nH]4)CC3)CC2)c1C`: the inhibition was -5.87%. On to `Cn1c(=O)[nH]c(=O)c2c1nc(N1CCN(CCO)CC1)n2CCSc1nc2ccccc2s1`, for which the inhibition is -4.96%. On to `CCOC(=O)CNC(=O)N(C)[C@H]1C[C@H]2c3[nH]c4c(-c5ccc6c(c5)OCO6)cccc4c3CCN2C(=O)[C@H]1[C@H](C)O`, for which the inhibition is -2.88%.
